Results filed as inconclusive are left out. The source made the active and inactive calls. Calls follow the shape of the dose curve; as a rule, active = well fitted curve in the direction sought with a large enough effect; inconclusive = small, poorly fitted or top-dose-only effect, or another doubt; inactive = no such curve, though single readings can be large; an effect the other way counts as inactive or inconclusive.
Key:
NIH3T3 = assay: qHTS assay to identify novel small-molecules to repurpose for Merkel cell carcinoma treatment (AID 1296009); conditions: MCC and control cell lines, CellTiter-Glo viability, 72 h; at 44.8 µM (top of the series) unless noted; also: nearly all actives have a fitted effect of over 60% in size
Procedure, shortened: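 72 hr, 37 degree celsius; NPC 8-pt / MIPE 11-pt dose response; compound pinned in DMSO; CellTiter-Glo, 10 min RT, luminescence; normalized to no-cell and DMSO controls.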

C33A = assay: Primary qHTS to identify gynecologic anti-cancer compounds using libraries of approved drugs and bioactive compounds (AID 1345084); conditions: Gynecologic cancer cell panel viability, ATPlite luminescence, 48 h; series mostly up to 57.5 µM; also: % is scaled to controls: 0 for no effect and ±100 for the full control effect; nearly all actives have a fitted effect of over 55% in size
Procedure, shortened: (§1)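 Cells, 1,000 per well, plated 16 h, then exposed 48 h at 37 C to compounds. Viability by ATPlite luminescence after 15 min at room temperature.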

CAOV3 = assay: as above; conditions: Gynecologic cancer cell panel viability, ATPlite luminescence, 48 h; series mostly up to 57.5 µM
Procedure, shortened: as §1

CASKI = assay: as above; conditions: Gynecologic cancer cell panel viability, ATPlite luminescence, 48 h; series mostly up to 57.5 µM
Procedure, shortened: as §1

Es-2 = assay: as above; conditions: Gynecologic cancer cell panel viability, ATPlite luminescence, 48 h; series mostly up to 57.5 µM
Procedure, shortened: as §1

HeLa = assay: as above; conditions: Gynecologic cancer cell panel viability, ATPlite luminescence, 48 h; series mostly up to 57.5 µM
Procedure, shortened: as §1

Hek293T = assay: as above; conditions: Gynecologic cancer cell panel viability, ATPlite luminescence, 48 h, control line for the selectivity index; series mostly up to 57.5 µM
Procedure, shortened: as §1

JEG-3 = assay: as above; conditions: Gynecologic cancer cell panel viability, ATPlite luminescence, 48 h; series mostly up to 57.5 µM
Procedure, shortened: as §1

OV90 = assay: as above; conditions: Gynecologic cancer cell panel viability, ATPlite luminescence, 48 h; series mostly up to 57.5 µM
Procedure, shortened: as §1

PA-1 = assay: as above; conditions: Gynecologic cancer cell panel viability, ATPlite luminescence, 48 h; series mostly up to 57.5 µM
Procedure, shortened: as §1

SKOV3 = assay: as above; conditions: Gynecologic cancer cell panel viability, ATPlite luminescence, 48 h; series mostly up to 57.5 µM
Procedure, shortened: as §1

Tov-21-G = assay: as above; conditions: Gynecologic cancer cell panel viability, ATPlite luminescence, 48 h; series mostly up to 57.5 µM
Procedure, shortened: as §1

Tov112D = assay: as above; conditions: Gynecologic cancer cell panel viability, ATPlite luminescence, 48 h; series mostly up to 57.5 µM
Procedure, shortened: as §1

C=C1C(=O)O[C@@H]2CC(C)=C([C@@H](C)CCCOC(C)=O)[C@@H](O)[C@H]12
inactive: outcome (NIH3T3) | Potency (C33A) | Potency (CAOV3) | outcome (CASKI) | Potency (Es-2) | Potency (HeLa) | Potency (Hek293T) | Potency (JEG-3) | Potency (OV90) | Potency (PA-1) | Potency (SKOV3) | Potency (Tov-21-G) | Potency (Tov112D)

COCCCc1sc(-c2ccccc2)nc1C(=O)Nc1ccccc1-c1nc2cc(CN3CCCC3)cnc2s1
inactive: outcome (NIH3T3) inactive [at 17.4 µM] | Potency (C33A) | Potency (CAOV3) | outcome (CASKI) | Potency (Es-2) | Potency (HeLa) | Potency (Hek293T) | Potency (JEG-3) | Potency (OV90) | Potency (PA-1) | Potency (SKOV3) | Potency (Tov-21-G) | Potency (Tov112D)

C[C@]1(OC(=O)/C=C/c2ccccc2)C[C@@H](O)[C@]2(O)C=CO[C@@H](O[C@@H]3O[C@H](CO)[C@@H](O)[C@H](O)[C@H]3O)[C@@H]21
inactive: outcome (NIH3T3) inactive [at 17.4 µM] | Potency (C33A) | Potency (CAOV3) | outcome (CASKI) | Potency (Es-2) | Potency (HeLa) | Potency (Hek293T) | Potency (JEG-3) | Potency (OV90) | Potency (PA-1) | Potency (SKOV3) | Potency (Tov-21-G) | Potency (Tov112D)

C[C@@H]1O[C@@H](O[C@H]2[C@H](OC(=O)[C@]34CCC(C)(C)C[C@H]3C3=CCC5[C@@]6(C)C[C@@H](O)[C@@H](O[C@@H]7O[C@H](CO)[C@@H](O)[C@H](O)[C@H]7O)[C@@](C)(CO)C6[C@H](O)C[C@@]5(C)[C@]3(C)CC4)OC[C@H](O)[C@@H]2O)[C@H](O)[C@H](O[C@@H]2OC[C@](O)(CO)[C@H]2O)[C@H]1O[C@@H]1OC[C@@H](O)[C@H](O[C@H]2O[C@H](C)[C@@H](O)[C@H](O)[C@@H]2O)[C@H]1O (some centres undefined)
inactive: outcome (NIH3T3) inactive [at 9.27 µM] | activity change, negative = cytotoxicity (C33A) 7.61% [at 6.55 µM] | activity change, negative = cytotoxicity (CAOV3) 0.345% [at 6.55 µM] | activity change, negative = cytotoxicity (CASKI) 0.644% [at 6.55 µM] | activity change, negative = cytotoxicity (Es-2) -2.14% [at 6.55 µM] | activity change, negative = cytotoxicity (HeLa) 14.1% [at 6.55 µM] | activity change, negative = cytotoxicity (Hek293T) 4.59% [at 6.55 µM] | activity change, negative = cytotoxicity (JEG-3) 14.8% [at 6.55 µM] | activity change, negative = cytotoxicity (OV90) -9.58% [at 6.55 µM] | activity change, negative = cytotoxicity (PA-1) 3.83% [at 6.55 µM] | activity change, negative = cytotoxicity (SKOV3) 3.05% [at 6.55 µM] | activity change, negative = cytotoxicity (Tov-21-G) -0.147% [at 6.55 µM] | activity change, negative = cytotoxicity (Tov112D) 7.72% [at 6.55 µM]

O=C(O)c1cccc(C(=O)CCC2OC(n3cnc4c(=O)[nH]cnc43)C(O)C2O)c1 (centres undefined)
inactive: outcome (NIH3T3) inactive [at 17.4 µM] | Potency (C33A) | Potency (CAOV3) | outcome (CASKI) | Potency (Es-2) | Potency (HeLa) | Potency (Hek293T) | Potency (JEG-3) | Potency (OV90) | Potency (PA-1) | Potency (SKOV3) | Potency (Tov-21-G) | Potency (Tov112D)

C=C(COC(=O)CC(C)C)C1Cc2cc(C(C)=O)ccc2O1 (centres undefined)
inactive: outcome (NIH3T3) | Potency (C33A) | Potency (CAOV3) | outcome (CASKI) | Potency (Es-2) | Potency (HeLa) | Potency (Hek293T) | Potency (JEG-3) | Potency (OV90) | Potency (PA-1) | Potency (SKOV3) | Potency (Tov-21-G) | Potency (Tov112D)

Cc1cc(CO)c(O)c(C(=O)CC2CC(=O)NC(=O)C2)c1
inactive: outcome (NIH3T3) | Potency (C33A) | Potency (CAOV3) | outcome (CASKI) | Potency (Es-2) | Potency (HeLa) | Potency (Hek293T) | Potency (JEG-3) | Potency (OV90) | Potency (PA-1) | Potency (SKOV3) | Potency (Tov-21-G) | Potency (Tov112D)

C=C(CC/C=C(\C)C(=O)O)C1(O)CC=C(C)CC1 (centres undefined)
inactive: outcome (NIH3T3) | Potency (C33A) | Potency (CAOV3) | outcome (CASKI) | Potency (Es-2) | Potency (HeLa) | Potency (Hek293T) | Potency (JEG-3) | Potency (OV90) | Potency (PA-1) | Potency (SKOV3) | Potency (Tov-21-G) | Potency (Tov112D)

CC(=O)OC1C(O)/C(C)=C\C2C(OC(=O)c3ccccc3)C(C)CC2(OC(C)=O)C(OC(C)=O)C(C)/C=C/C(C)(C)C1OC(C)=O (centres undefined)
inactive: outcome (NIH3T3) inactive [at 17.4 µM] | Potency (C33A) | Potency (CAOV3) | outcome (CASKI) | Potency (Es-2) | Potency (HeLa) | Potency (Hek293T) | Potency (JEG-3) | Potency (OV90) | Potency (PA-1) | Potency (SKOV3) | Potency (Tov-21-G) | Potency (Tov112D)

CN1C(=O)N(c2cc(Cl)cc(Cl)c2)C(=O)[C@@]1(C)Cc1ccc(Br)cc1
inactive: outcome (NIH3T3) | Potency (C33A) | Potency (CAOV3) | outcome (CASKI) | Potency (Es-2) | Potency (HeLa) | Potency (Hek293T) | Potency (JEG-3) | Potency (OV90) | Potency (PA-1) | Potency (SKOV3) | Potency (Tov-21-G) | Potency (Tov112D)

Cn1c2ccc(NC(=O)c3ccccc3)cc2c(=O)n2nc(C(=O)O)cc12
inactive: outcome (NIH3T3) inactive [at 17.4 µM] | Potency (C33A) | Potency (CAOV3) | outcome (CASKI) | Potency (Es-2) | Potency (HeLa) | Potency (Hek293T) | Potency (JEG-3) | Potency (OV90) | Potency (PA-1) | Potency (SKOV3) | Potency (Tov-21-G) | Potency (Tov112D)

CCCNCCOc1ccc(NC(=O)c2c[nH]c3c2C(=O)CCC3)cc1F
inactive: outcome (NIH3T3) | Potency (C33A) | Potency (CAOV3) | outcome (CASKI) | Potency (Es-2) | Potency (HeLa) | Potency (Hek293T) | Potency (JEG-3) | Potency (OV90) | Potency (PA-1) | Potency (SKOV3) | Potency (Tov-21-G) | Potency (Tov112D)

CC1(C)CC[C@]2(C(=O)O[C@@H]3O[C@H](CO)[C@@H](O)[C@H](O)[C@H]3O)CC[C@]3(C)C(=CCC4[C@@]5(C)C[C@H](O)[C@H](O[C@@H]6O[C@H](C(=O)O)[C@@H](O)[C@H](O)[C@H]6O)[C@@](C)(CO)C5CC[C@]43C)C2C1 (some centres undefined)
inactive: outcome (NIH3T3) inactive [at 9.27 µM] | activity change, negative = cytotoxicity (C33A) -10.3% [at 6.55 µM] | activity change, negative = cytotoxicity (CAOV3) 19.8% [at 6.55 µM] | activity change, negative = cytotoxicity (CASKI) -13.7% [at 6.55 µM] | activity change, negative = cytotoxicity (Es-2) -1.31% [at 6.55 µM] | activity change, negative = cytotoxicity (HeLa) -7.43% [at 6.55 µM] | activity change, negative = cytotoxicity (Hek293T) -0.0375% [at 6.55 µM] | activity change, negative = cytotoxicity (JEG-3) -4.92% [at 6.55 µM] | activity change, negative = cytotoxicity (OV90) -11.4% [at 6.55 µM] | activity change, negative = cytotoxicity (PA-1) 1.64% [at 6.55 µM] | activity change, negative = cytotoxicity (SKOV3) 14.6% [at 6.55 µM] | activity change, negative = cytotoxicity (Tov-21-G) -2.15% [at 6.55 µM] | activity change, negative = cytotoxicity (Tov112D) 8.5% [at 6.55 µM]
